Test results taken from PubChem BioAssay AID1159580 (chemical genetic matrix, 2015).
Values joined by “and” are separate entries in the source; they are usually repeats but may differ in a detail not shown here. Equal entries are not always repeated. Hit rate of the full screen: of about 5,500 compounds, about 2,000 (36%) were called active. Inconclusive results (about 18%) are left out. Cut-off read from the data, not from the text of the source: active = normalized growth mostly below about 0.91 (no sharp cut-off); inconclusive = no clear call, values can overlap the other calls; inactive = mostly above about 0.92. The list shows a part of the results.

Assay: chemical genetic growth profiling, strain panel (AID 1159580);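 note: tested at 20 µM; growth read once vehicle control cultures reached saturation at 30 °C; 1 = growth at the plate median or of vehicle wells; lower values mean less growth of the strain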
Conditions: S. cerevisiae deletion strains, growth OD

Measured: normalized growth

CC(C)c1cc2c(c(O)c1O)[C@@]1(C(=O)O)CCCC(C)(C)C1CC2 (stereo partly specified)
0.962 (inactive) and 0.657 (active): locus YJL095W, strain BCK1, stronger effect = lower value
active: locus YAL026C, strain drs2, stronger effect = lower value 0.835 | locus YAL030W, strain snc1, stronger effect = lower value 0.917 | locus YBR009C, strain hhf1, stronger effect = lower value 0.775 | locus YCL011C, strain gbp2, stronger effect = lower value 0.908 | locus YCL016C, strain dcc1, stronger effect = lower value 0.886 | locus YDL192W, strain arf1, stronger effect = lower value 0.874 | locus YDR392W, strain spt3, stronger effect = lower value 0.24 | locus YER155C, strain BEM2 (second series), stronger effect = lower value 0.697 | locus YGL173C, strain kem1, stronger effect = lower value 0.885 | locus YGR229C, strain SMI1, stronger effect = lower value 0.207 | locus YHR013C, strain ard1, stronger effect = lower value 0.705 | locus YHR030C, strain SLT2, stronger effect = lower value 0.903 and 0.663 | locus YHR079C, strain IRE1, stronger effect = lower value 0.341 | locus YJL095W, strain BCK1 (second series), stronger effect = lower value 0.86 | locus YJL164C, strain tpk1, stronger effect = lower value 0.908 | locus YJL166W, strain qcr8, stronger effect = lower value 0.462 | locus YKL085W, strain MDH1 (second series), stronger effect = lower value 0.913 | locus YKL085W, strain MDH1, stronger effect = lower value 0.913 | locus YKR001C, strain vps1, stronger effect = lower value 0.866 | locus YLL041C, strain sdh2, stronger effect = lower value 0.664 | locus YLR027C, strain aat2, stronger effect = lower value 0.884 | locus YLR113W, strain HOG1, stronger effect = lower value 0.434 | locus YLR221C, strain rsa3, stronger effect = lower value 0.792 | locus YLR258W, strain gsy2, stronger effect = lower value 0.859 | locus YLR262C, strain YPT6 (second series), stronger effect = lower value 0.552 | locus YLR262C, strain YPT6, stronger effect = lower value 0.546 | locus YLR320W, strain mms22, stronger effect = lower value 0.809 | locus YLR418C, strain cdc73, stronger effect = lower value 0.642 | locus YMR058W, strain fet3, stronger effect = lower value 0.815 | locus YMR125W, strain sto1, stronger effect = lower value 0.827 | locus YMR205C, strain PFK2, stronger effect = lower value 0.873 | locus YMR307W, strain GAS1, stronger effect = lower value 0.472 | locus YNL071W, strain lat1, stronger effect = lower value 0.207 | locus YNL271C, strain bni1, stronger effect = lower value 0.908 | locus YNL298W, strain CLA4, stronger effect = lower value 0.874 | locus YOR070C, strain gyp1, stronger effect = lower value 0.92 | locus YOR231W, strain MKK1, stronger effect = lower value 0.394 | locus YPL051W, strain arl3, stronger effect = lower value 0.897 | locus YPL240C, strain hsp82, stronger effect = lower value 0.614 | locus YPL241C, strain CIN2, stronger effect = lower value 0.914 | locus YPL256C, strain CLN2, stronger effect = lower value 0.421
inactive: locus YAL021C, strain ccr4, stronger effect = lower value 0.988 | locus YBL061C, strain skt5, stronger effect = lower value 0.953 | locus YBR021W, strain FUR4, stronger effect = lower value 1.01 | locus YBR023C, strain chs3, stronger effect = lower value 0.956 | locus YBR171W, strain sec66, stronger effect = lower value 0.975 | locus YBR229C, strain ROT2, stronger effect = lower value 1.01 | locus YBR231C, strain swc5, stronger effect = lower value 0.969 | locus YBR279W, strain paf1, stronger effect = lower value 0.948 | locus YCL029C, strain bik1, stronger effect = lower value 1.01 | locus YCL061C, strain MRC1, stronger effect = lower value 0.954 | locus YCL069W, strain vba3, stronger effect = lower value 0.998 | locus YCR088W, strain abp1, stronger effect = lower value 0.991 | locus YDL005C, strain med2, stronger effect = lower value 1 | locus YDL035C, strain GPR1, stronger effect = lower value 0.943 | locus YDL040C, strain nat1, stronger effect = lower value 0.99 | locus YDL074C, strain BRE1, stronger effect = lower value 0.946 | locus YDL101C, strain DUN1, stronger effect = lower value 1.01 | locus YDL134C, strain PPH21, stronger effect = lower value 0.993 | locus YDL185W, strain tfp1, stronger effect = lower value 0.998 | locus YDR001C, strain nth1, stronger effect = lower value 0.997 | locus YDR069C, strain doa4, stronger effect = lower value 0.923 | locus YDR101C, strain arx1, stronger effect = lower value 1.02 | locus YDR137W, strain rgp1, stronger effect = lower value 0.876 | locus YDR150W, strain NUM1, stronger effect = lower value 0.929 | locus YDR159W, strain sac3, stronger effect = lower value 0.902 | locus YDR162C, strain NBP2, stronger effect = lower value 0.851 | locus YDR195W, strain ref2 0.979 | locus YDR297W, strain sur2, stronger effect = lower value 0.982 | locus YDR318W, strain mcm21, stronger effect = lower value 0.959 | locus YDR334W, strain swr1, stronger effect = lower value 1 | locus YDR335W, strain msn5, stronger effect = lower value 0.988 | locus YDR388W, stronger effect = lower value 1 | locus YDR502C, strain sam2, stronger effect = lower value 0.972 | locus YEL003W, strain gim4, stronger effect = lower value 0.94 | locus YEL037C, strain rad23, stronger effect = lower value 0.992 | locus YEL061C, strain CIN8 (second series), stronger effect = lower value 0.993 | locus YEL061C, strain CIN8, stronger effect = lower value 0.968 | locus YER015W, strain faa2, stronger effect = lower value 0.987 | locus YER016W, strain bim1, stronger effect = lower value 0.971 | locus YER110C, stronger effect = lower value 1.03 | locus YER111C, strain swi4, stronger effect = lower value 0.975 | locus YER155C, strain BEM2, stronger effect = lower value 1.04 | locus YER167W, strain BCK2, stronger effect = lower value 0.981 | locus YFR010W, strain ubp6, stronger effect = lower value 0.944 | locus YGL078C, strain dbp3, stronger effect = lower value 0.957 | locus YGL086W, strain mad1, stronger effect = lower value 0.94 | locus YGL167C, strain pmr1, stronger effect = lower value 0.978 | locus YGL227W, strain vid30, stronger effect = lower value 1 | locus YGL240W, strain doc1, stronger effect = lower value 0.938 | locus YGL248W, strain PDE1, stronger effect = lower value 0.962 | locus YGL253W, strain hxk2, stronger effect = lower value 0.976 | locus YGR078C, strain PAC10, stronger effect = lower value 0.873 | locus YGR135W, strain pre9, stronger effect = lower value 0.969 | locus YGR252W, strain gcn5, stronger effect = lower value 0.903 | locus YHR027C, strain rpn1, stronger effect = lower value 0.956 | locus YHR079C, strain IRE1 (second series), stronger effect = lower value 1 | locus YHR094C, strain hxt1, stronger effect = lower value 1.01 | locus YHR129C, strain ARP1, stronger effect = lower value 0.921 | locus YHR142W, strain chs7, stronger effect = lower value 0.969 | locus YHR200W, strain rpn10, stronger effect = lower value 0.984 | locus YIL066C, strain RNR3, stronger effect = lower value 0.937 | locus YIL073C, strain SPO22, stronger effect = lower value 0.936 | locus YIL125W, strain kgd1, stronger effect = lower value 0.958 | locus YIR030C, strain dcg1, stronger effect = lower value 1.01 | locus YJL092W, strain hpr5, stronger effect = lower value 0.98 | locus YJL115W, strain asf1, stronger effect = lower value 1.01 | locus YJL129C, strain trk1, stronger effect = lower value 1.04 | locus YJL134W, strain LCB3, stronger effect = lower value 1.02 | locus YJL154C, strain vps35, stronger effect = lower value 1 | locus YJL168C, strain set2, stronger effect = lower value 1.01 | locus YJL187C, strain SWE1 (second series), stronger effect = lower value 0.973 | locus YJL187C, strain SWE1, stronger effect = lower value 0.972 | locus YJR043C, strain POL32, stronger effect = lower value 0.982 | locus YJR066W, strain TOR1, stronger effect = lower value 0.84 | locus YJR075W, strain HOC1, stronger effect = lower value 0.947 | locus YKL009W, strain mrt4, stronger effect = lower value 0.95 | locus YKL068W, stronger effect = lower value 1.02 | locus YKL160W, strain elf1, stronger effect = lower value 0.957 | locus YKR026C, strain gcn3, stronger effect = lower value 0.994 | locus YKR091W, strain srl3, stronger effect = lower value 0.988 | locus YLL001W, strain dnm1, stronger effect = lower value 0.984 | locus YLL026W, stronger effect = lower value 0.932 | locus YLR039C, strain RIC1, stronger effect = lower value 0.831 | locus YLR058C, strain SHM2, stronger effect = lower value 1 | locus YLR102C, strain apc9, stronger effect = lower value 1.01 | locus YLR268W, strain sec22, stronger effect = lower value 0.901 | locus YLR330W, strain CHS5, stronger effect = lower value 0.944 | locus YLR342W, strain FKS1 (second series), stronger effect = lower value 0.84 | locus YLR342W, strain FKS1, stronger effect = lower value 0.968 | locus YLR357W, strain rsc2, stronger effect = lower value 0.949 | locus YLR370C, strain arc18, stronger effect = lower value 0.974 | locus YLR371W, strain rom2, stronger effect = lower value 0.976 | locus YLR384C, strain iki3, stronger effect = lower value 1 | locus YML016C, strain PPZ1, stronger effect = lower value 0.994 | locus YML032C, strain rad52, stronger effect = lower value 0.993 | locus YML120C, strain ndi1, stronger effect = lower value 0.984 | locus YML124C, strain tub3, stronger effect = lower value 1.01 | locus YMR078C, strain ctf18, stronger effect = lower value 1 | locus YMR129W, stronger effect = lower value 0.99 | locus YMR223W, strain ubp8, stronger effect = lower value 0.964 | locus YMR231W, strain pep5, stronger effect = lower value 0.97 | locus YNL067W, strain RPL9B, stronger effect = lower value 0.972 | locus YNL153C, strain GIM3, stronger effect = lower value 0.985 | locus YNL183C, strain NPR1, stronger effect = lower value 0.9 | locus YNL209W, strain ssb2, stronger effect = lower value 0.962 | locus YNL233W, strain BNI4, stronger effect = lower value 0.955 | locus YNL248C, strain rpa49, stronger effect = lower value 0.98 | locus YNL250W, strain rad50, stronger effect = lower value 1.01 | locus YNL307C, strain MCK1, stronger effect = lower value 0.956 | locus YNL322C, strain KRE1 (second series), stronger effect = lower value 1.03 | locus YNR049C, strain mso1, stronger effect = lower value 0.997 | locus YNR052C, strain pop2, stronger effect = lower value 0.973 | locus YOL012C, strain htz1 0.721 | locus YOL147C, strain pex11, stronger effect = lower value 1.04 | locus YOR001W, strain rrp6, stronger effect = lower value 0.992 | locus YOR061W, strain CKA2, stronger effect = lower value 1 | locus YOR069W, strain VPS5, stronger effect = lower value 0.998 | locus YOR080W, strain dia2, stronger effect = lower value 0.987 | locus YOR083W, strain WHI5, stronger effect = lower value 0.965 | locus YOR106W, strain vam3, stronger effect = lower value 0.871 | locus YOR136W, strain idh2, stronger effect = lower value 1 | locus YOR144C, strain elg1, stronger effect = lower value 1.01 | locus YOR184W, strain ser1, stronger effect = lower value 0.964 | locus YOR265W, strain rbl2, stronger effect = lower value 0.982 | locus YOR270C, strain vph1, stronger effect = lower value 0.954 | locus YOR290C, strain snf2, stronger effect = lower value 0.945 | locus YOR316C, strain cot1, stronger effect = lower value 1.02 | locus YPL078C, strain atp4, stronger effect = lower value 1.01 | locus YPL106C, strain sse1, stronger effect = lower value 0.968 | locus YPR119W, strain clb2, stronger effect = lower value 1.03 | locus YPR141C, strain kar3, stronger effect = lower value 0.992 | locus YPR163C, strain tif3, stronger effect = lower value 0.964 | locus YPR167C, strain met16, stronger effect = lower value 1 | strain wtn01, stronger effect = lower value 0.936
